Compound activity: PubChem BioAssay, National Center for Advancing Translational Sciences (NCATS)
A selection: hits, their analogues and other compounds. The true share with any hit is near 11%.
KDM4E inh: qHTS Assay for Inhibitors of Human Jumonji Domain Containing 2E (JMJD2E). Lysine-specific demethylase 4E (Homo sapiens), B2RXH2. JMJD2E catalytic domain, FDH-coupled NADH fluorescence (FDH is formaldehyde dehydrogenase). Potency, µM (highest dose often 57.1 µM), without a hit: at the highest dose activity change, negative = inhibition, actives largely listed as inhibitors. 230,000 compounds, 1.6% hits;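 also: potency is read from the fitted curve at half-maximal effect; 0% = wells with enzyme and -100% = buffer wells without enzyme; nearly all actives have a fitted effect of over 50% in size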
Target sequence (B2RXH2 1-337 limits assumed): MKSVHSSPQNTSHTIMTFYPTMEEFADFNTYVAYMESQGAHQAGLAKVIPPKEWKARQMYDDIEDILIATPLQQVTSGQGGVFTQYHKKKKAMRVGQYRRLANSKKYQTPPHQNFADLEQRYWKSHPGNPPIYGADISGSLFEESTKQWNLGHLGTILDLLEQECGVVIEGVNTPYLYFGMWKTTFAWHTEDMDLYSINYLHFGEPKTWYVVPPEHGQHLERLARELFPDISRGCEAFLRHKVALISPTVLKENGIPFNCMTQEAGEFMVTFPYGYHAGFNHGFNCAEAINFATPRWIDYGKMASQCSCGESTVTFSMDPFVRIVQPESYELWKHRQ
PNC assembly inh: High Content Assay for Compounds that inhibit the Assembly of the Perinucleolar Compartment | PC3M PTB-GFP, PNC prevalence imaging, 16 h; stronger effect = lower value | activity change (PNC), negative = inhibition, % at 10 µM | 140,000 compounds, 3.1% hits | AID 2417, 2010;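 active = readout at or below -70, meaning at least 70% loss of cells showing the perinucleolar compartment, a nuclear body marking cancer cells; inconclusive = readout between -30 and a set limit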;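 also: plate controls were DMSO wells for no effect and camptothecin positive control wells for full effect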
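PC3M cells stably expressing PTB-GFP, 750–1000 cells/well, treated 16 h at 37 °C with compound (23 nl of library stock), in duplicate. After paraformaldehyde fixation and Hoechst stain, imaged at 20x; PNC prevalence scored by image analysis.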
HPGD inh: qHTS Assay for Inhibitors of HPGD (15-Hydroxyprostaglandin Dehydrogenase) | purified HPGD, NADH fluorescence kinetic, PGE2 substrate | Potency, µM, for inactives: top-dose activity change, negative = inhibition, most hits filed as inhibitors | AID 894, 2007 | 150,000 compounds, 4.3% hits; also: potency is read from the fitted curve at half-maximal effect
Target sequence (P15428 whole entry, looked up): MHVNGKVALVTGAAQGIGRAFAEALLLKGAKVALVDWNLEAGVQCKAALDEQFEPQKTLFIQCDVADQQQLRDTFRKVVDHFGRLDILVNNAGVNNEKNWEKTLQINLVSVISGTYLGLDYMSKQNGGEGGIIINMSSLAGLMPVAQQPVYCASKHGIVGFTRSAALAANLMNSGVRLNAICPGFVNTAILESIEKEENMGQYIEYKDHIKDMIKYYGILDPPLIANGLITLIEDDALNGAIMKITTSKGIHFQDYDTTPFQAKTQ
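NADH formation kinetics: reaction with 30 uM PGE2 and 1 mM NAD+ (final), 20 nM enzyme, Tris-HCl pH 8 with Tween 20, after 15 min compound preincubation at room temperature. Fluorescence change, last versus first of five reads.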
ALDH1A1 block: qHTS Assay for Inhibitors of Aldehyde Dehydrogenase 1 (ALDH1A1). Potency, µM (titrated, usually from 75.3 µM), for inactives: at the highest dose activity, negative = inhibition, most hits filed as inhibitors. Purified ALDH1A1, NADH fluorescence, propionaldehyde substrate. Aldehyde dehydrogenase 1A1 (Homo sapiens), P00352. 220,000 compounds, 7.3% hits;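 also: potency is read from the fitted curve at half-maximal effect; plate controls were no enzyme wells and a reference inhibitor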
The depositor's hits bear a star; ? = inconclusive; · = not tested or not shown; [ ] = dose if it differs, or a comment. Unless noted, calls follow the shape of the dose curve; as a rule, active = well fitted inhibition curve with a large enough effect (not every such curve was filed as active); inconclusive = small, poorly fitted or top-dose-only effect, or another doubt; inactive = no such curve, though single readings can be large or run the other way. Unless noted, % is scaled to controls: 0 for no effect and ±100 for the full control effect.

SMILES	KDM4E inh	PNC assembly inh	HPGD inh	ALDH1A1 block
O=C(COc1ccccc1[N+](=O)[O-])N/N=C/c1cccs1	0%	-96*	-8%	0%
Cc1ccc(-c2nn(C)c(=O)c3ccccc23)cc1S(=O)(=O)N1CCOCC1	-6%	-7	14µM*	1%
O=C(Nc1ccccn1)c1ccc2nc(-c3ccccc3)c(-c3ccccc3)nc2c1	?	·	·	11µM*
COc1cccc(-c2ccc3ncnc(NCCc4c[nH]c5ccc(OC)cc45)c3c2)c1	·	·	·	-7%
O=C(CNS(=O)(=O)c1ccccc1)NCC(=O)OCc1ccc(Cl)cc1	-1%	·	·	·
COc1ccc(CN(CCC(c2ccccc2)c2ccco2)C(=O)c2ccco2)cc1 (stereo not given)	-11%	2	28µM*	7.9µM*
Cc1ccccc1C(=O)NCCSc1ccccc1	6%	?	20µM*	-1%
CC(C)(C)c1ccc(-c2cn(-c3ccc(Br)cc3)c3[n+]2CCCS3)cc1	-1%	·	·	?
COC(=O)C1=C(C(=O)OC)[C@@H]2Nc3ccccc3[C@@]23C[C@@H](C(=O)OC)N(S(=O)(=O)c2ccc(Br)cc2)C3=N1	-2%[11.4 µM]	·	-7%	-4%[13.5 µM]
CCOC(=O)C1CCN(C(=O)C2c3ccccc3C(=O)N(C)C2c2ccc(OC)cc2)CC1 (stereo not given)	-1%	-29	-6%	2.8µM*
O=C(Nc1cnn(Cc2ccc(Cl)cc2Cl)c1)c1noc2c1CCCC2	?	29	-26%	14µM*
Cc1ccc(Nc2nnc(-c3ccc4c(c3)OCO4)o2)c(C)c1	?	·	?	19µM*
Cc1ccccc1C(=O)NC1CCN(C(=O)Nc2ccccc2Cl)CC1	-10%	·	·	10%
COc1ccc(/C(C)=N/NC(=O)C(NC(=O)c2ccccc2)c2n[nH]c(=O)c3ccccc23)c(OC)c1 (stereo not given)	-17%	·	·	-9%
N#C/C(=C\c1ccc(F)c(Cl)c1)S(=O)(=O)c1ccccn1	-1%	·	·	·
C=CCNC(=O)c1ccc(Cl)cc1Cl	4%	59	14µM*	15%
COc1cccc2cc(C(=O)NC(C)C3CCCO3)c(=O)oc12 (stereo not given)	?	-87*	-26%	?
CCCC(=O)Nc1ccc(NC(=O)CCc2ccccc2)cn1	0%	-114*	-10%	-4%
COC(=O)c1sccc1NC(=S)N1C(C)CCCC1C (stereo not given)	-4%	·	·	-9%
CCCOc1ccccc1Cn1c(=O)oc2ccc(C)cc21	0%	?	25µM*	?
COc1ccc(C2CC(=O)C(C=NCCCN3CCOCC3)=C(O)C2)cc1 (stereo not given)	2%	30	-11%	-14%
CCOC(=O)CSc1nc(C)cc(=O)[nH]1	-4%	-9	-8%	4%
O=C(NNS(=O)(=O)c1ccc(F)cc1)C1CC(c2cccnc2)=NO1 (stereo not given)	-9%	·	·	?
COc1ccc(CNC(=O)C(c2ccc(C)o2)N(Cc2cccs2)C(=O)Cc2cccs2)cc1 (stereo not given)	-3%	-29	-18%	3.5µM*
CCOC(=O)C1CCN(c2c(NCc3ccc(C(=O)NCCOC)cc3)c(=O)c2=O)CC1	6%	4	3.5µM*	-12%
SMILES	KDM4E inh	PNC assembly inh	HPGD inh	ALDH1A1 block
CCCN(CCC)C(=O)CC(c1ccc(F)cc1)c1ccco1 (stereo not given)	-1%	24	1%	?
CSc1cccc(NC(=S)Nc2cc(C)ccc2C)c1	5%	·	·	5%
CC(=O)OC[C@@H]1O[C@@H](O/N=C2/C[C@@H](O)[C@@H](O)[C@@H]3[C@@H]4C(=O)N(C(C)(C)C)C(=O)[C@H]4CC[C@H]23)[C@H](OC(C)=O)[C@H](OC(C)=O)[C@@H]1OC(C)=O	·	·	·	9%[13.5 µM]
N#Cc1c(-c2ccccc2Cl)cc(-c2ccccc2)[nH]c1=S	-19%	·	·	10µM*
O=C(NC(=S)Nc1nc(-c2cccc([N+](=O)[O-])c2)cs1)c1cc(Cl)ccc1Cl	?	·	·	28µM*
Cc1cc(=O)[nH]c(SCCOc2ccc(OC(C)C)cc2)n1	-3%	36	18µM*	?
O=C(OCC1CO1)C1CCCCC1C(=O)OCC1CO1 (stereo not given)	·	·	1%	7%
COc1ccc(/C=C/C(=O)Nc2c(C(=O)O)[nH]c3ccccc23)cc1OC	-4%	·	·	·
CN1C(=S)N(c2cccnc2)C(=O)/C1=C\c1ccc(N(C)C)cc1	9%	·	·	13µM*
Cc1nnc(NC(=O)CSCc2ccccc2)s1	9%	-106*	-8%	-2%
Clc1ccc(/C=C\c2nc(Cl)c(-c3ccc(Cl)cc3)c(Cl)n2)cc1	·	·	-9%	?
CC(=O)n1cc([C@H]2C=C(C(=O)N3CCN(Cc4ccccc4)CC3)O[C@@H](OCCCCO)C2)c2ccccc21	?	·	·	28µM*
CCn1c(=O)c(C(=O)Nc2ccccc2C)c(O)c2ccccc21	?	-100*	?	17%
Cc1oc(-c2ccc3c(c2)OCCO3)cc1C(=O)NC(Cc1ccccc1)C(=O)O (stereo not given)	-27%	·	·	?
Cc1c(OCc2nn[nH]n2)ccc2c(-c3ccccc3)cc(=O)oc12	?	26	13µM*	16µM*
COc1ccc(NC(=O)c2ccc(-c3ccc([N+](=O)[O-])cc3)o2)cc1OC	6%	22	-27%	-10%
O=C(COc1ccc(Br)cc1Cl)Nn1cnnc1	-5%	·	·	4%
Cc1cc(C(=O)COC(=O)c2ccc(O)cc2)c(C)n1Cc1ccco1	-1%	27	-20%	7.9µM*
COc1ccccc1-n1cnnc1SCC(=O)Nc1nc(C)c(Cl)cc1Cl	5%	?	4%	?
Cc1ccc(N2C(=O)CC(Cc3cccc(C)c3)C2=O)cc1 (stereo not given)	-2%	·	·	?
CCNC(=O)CC1C(=O)N(CC)C(=S)N1NC(=O)c1ccccc1 (stereo not given)	4%	·	·	·
N#Cc1c(-c2ccco2)cc(-c2cccnc2)nc1N	?	22	·	?
COc1ccccc1/C=C/C=N\N1CCN(Cc2ccccc2Cl)CC1	0%	11	-9%	20µM*
COc1cc(C)c(CNc2ccc(OC)c(OC)c2)cc1C	?	0	-17%	25µM*
Cc1cc(C(N)=O)nn1-c1c(Cl)cc(Cl)cc1Cl	1%	·	·	7%
SMILES	KDM4E inh	PNC assembly inh	HPGD inh	ALDH1A1 block
CCCC(=O)OCCNc1cc(SCc2ccco2)c2nonc2c1[N+](=O)[O-]	-1%	13	?	4.5µM*
COc1cccc(OCCn2cc(C(=O)c3ccco3)c3ccccc32)c1	?	33	?	22µM*
CCC(CC)C1=NN2C(=N)/C(=C\c3cc(C)n(-c4cccc(C)c4)c3C)C(=O)N=C2S1	8%	2	-4%	6%
O=C1c2ccccc2C(=O)N1c1ccc(Cc2ccc(N3C(=O)c4ccccc4C3=O)cc2)cc1	·	·	2%	-1%[13.5 µM]
CN(C)c1ccc(/C=C(\C#N)C(=O)c2ccccc2)cc1	9%	·	·	7.1µM*
Cc1cccc(N2CCN(C(=S)c3ccc(-c4ccccc4[N+](=O)[O-])o3)CC2)c1	-3%	12	-22%	?
CC(=O)Nc1ccccc1-c1nc2ccc(C(=O)N3CCN(c4ccccc4)CC3)cc2[nH]c1=O	3%	143	?	28µM*
